# Over roughly 2,900 compounds, “NF-kB SEAP reporter activity, fold change vs agonist alone” has its median near 0.99; the highest 2% begin near 2.6. Many of the other results were omitted from the sample, so the highest values are more common in it than they were.
# How the values were obtained:
# RAW-Dual [1] = test: NF-kB SEAP reporter activity, fold change vs agonist alone; cytotoxicity flag (confluency mask): not cytotoxic; higher = enhanced NF-kB activity
# In short: (§1)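 After 50 nL of library stock was delivered by pin tool to RAW-Dual macrophages (50,000 cells/well, DMEM, 384-well plates), a PRR agonist was added 1 h later and the plates were kept at 37 °C, 5% CO2. Twenty hours later, IRF was read from supernatant by QuantiLuc luminescence and NF-κB by QuantiBlue absorbance at 620 nm. Reporter activity is stated as fold change over agonist-alone wells. Wells with IncuCyte confluency under 70% of agonist controls in both mask sets were counted as cytotoxic.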
# RAW-Dual [2] = test: NF-kB SEAP reporter activity, fold change vs agonist alone; higher = enhanced NF-kB activity; details: library stock concentration (final ~1000-fold dilution): 10 mM
# In short: as §1
# RAW-Dual [3] = test: NF-kB SEAP reporter activity, fold change vs agonist alone; cytotoxicity flag (confluency mask): cytotoxic (confluency <70% of control); higher = enhanced NF-kB activity
# In short: as §1
# [4] = agonist: ODN 1826 (TLR9) 0.5 ug/mL
# [5] = agonist: Pam2CSK4 (TLR2/6) 0.1 ug/mL
# [6] = agonist: Pam3CSK4 (TLR2/1) 0.1 ug/mL
# [7] = cytotoxicity flag (confluency mask): not cytotoxic, agonist: Imiquimod (TLR7) […]
# [8] = cytotoxicity flag (confluency mask): not cytotoxic, agonist: MPLA (TLR4) […]
# [9] = cytotoxicity flag (confluency mask): cytotoxic (confluency <70% of control), agonist: Imiquimod (TLR7) […]
# [10] = cytotoxicity flag (confluency mask): cytotoxic (confluency <70% of control), agonist: MPLA (TLR4) […]
smiles,measurement,setting,value
CS(=O)c1ccc(-c2nc(-c3ccc(F)cc3)c(-c3ccncc3)[nH]2)cc1 (stereo not given) (library stock concentration (final ~1000-fold dilution): 10 mM),NF-kB SEAP reporter activity,RAW-Dual [1]; agonist: LPS (TLR4) 0.1 ug/mL,2.27
same,NF-kB SEAP reporter activity,RAW-Dual [1]; [4],0.762
same,NF-kB SEAP reporter activity,RAW-Dual [1]; [5],0.716
same,NF-kB SEAP reporter activity,RAW-Dual [1]; [6],1.02
COc1ccc2cc(-c3[nH]c(-c4ccc(S(C)=O)cc4)nc3-c3ccncc3)ccc2c1 (stereo not given),NF-kB SEAP reporter activity,RAW-Dual [2]; [7],1.81
same,NF-kB SEAP reporter activity,RAW-Dual [2]; [8],2.57
COc1ccc2cc(-c3[nH]c(-c4ccc(S(C)=O)cc4)nc3-c3ccncc3)ccc2c1 (stereo not given) (library stock concentration (final ~1000-fold dilution): 10 mM),NF-kB SEAP reporter activity,RAW-Dual [1]; agonist: LPS (TLR4) 0.1 ug/mL,3.42
same,NF-kB SEAP reporter activity,RAW-Dual [1]; [4],2.22
same,NF-kB SEAP reporter activity,RAW-Dual [1]; [5],1.74
same,NF-kB SEAP reporter activity,RAW-Dual [1]; [6],2.04
CCS(=O)(=O)N1CCN(c2ccc(Nc3ncc(C(N)=O)c(NC4CC4)n3)cc2)CC1.Cl,NF-kB SEAP reporter activity,RAW-Dual [2]; [9],0.23
same,NF-kB SEAP reporter activity,RAW-Dual [2]; [10],0.398
CCS(=O)(=O)N1CCN(c2ccc(Nc3ncc(C(N)=O)c(NC4CC4)n3)cc2)CC1.Cl (library stock concentration (final ~1000-fold dilution): 10 mM),NF-kB SEAP reporter activity,RAW-Dual [3]; agonist: LPS (TLR4) 0.1 ug/mL,0.273
same,NF-kB SEAP reporter activity,RAW-Dual [3]; [4],0.218
same,NF-kB SEAP reporter activity,RAW-Dual [3]; [5],0.0746
same,NF-kB SEAP reporter activity,RAW-Dual [3]; [6],0.121
CCOc1ccc(Cc2cc(C3OC(CO)C(O)C(O)C3O)ccc2Cl)cc1 (stereo not given),NF-kB SEAP reporter activity,RAW-Dual [2]; [7],1.04
same,NF-kB SEAP reporter activity,RAW-Dual [2]; [8],1.03
CCOc1ccc(Cc2cc(C3OC(CO)C(O)C(O)C3O)ccc2Cl)cc1 (stereo not given) (library stock concentration (final ~1000-fold dilution): 10 mM),NF-kB SEAP reporter activity,RAW-Dual [1]; agonist: LPS (TLR4) 0.1 ug/mL,1.04
same,NF-kB SEAP reporter activity,RAW-Dual [1]; [4],1.2
same,NF-kB SEAP reporter activity,RAW-Dual [1]; [5],1.01
same,NF-kB SEAP reporter activity,RAW-Dual [1]; [6],1.1
CCC1(O)CC2CN(CCc3c([nH]c4ccccc34)C(C(=O)OC)(c3cc4c(cc3OC)N(C=O)C3C(O)(C(=O)OC)C(OC(C)=O)C5(CC)C=CCN6CCC43C65)C2)C1.O=S(=O)(O)O (stereo not given) (library stock concentration (final ~1000-fold dilution): 10 mM),NF-kB SEAP reporter activity,RAW-Dual [1]; agonist: LPS (TLR4) 0.1 ug/mL,5.34
same,NF-kB SEAP reporter activity,RAW-Dual [1]; [4],3.28
same,NF-kB SEAP reporter activity,RAW-Dual [1]; [5],1.99
same,NF-kB SEAP reporter activity,RAW-Dual [1]; [6],2.22
CCC1=CC2CN(C1)Cc1c([nH]c3ccccc13)C(C(=O)OC)(c1cc3c(cc1OC)N(C)C1C(O)(C(=O)OC)C(OC(C)=O)C4(CC)C=CCN5CCC31C54)C2 (stereo not given) (library stock concentration (final ~1000-fold dilution): 10 mM),NF-kB SEAP reporter activity,RAW-Dual [3]; agonist: LPS (TLR4) 0.1 ug/mL,5.34
same,NF-kB SEAP reporter activity,RAW-Dual [3]; [4],0.35
same,NF-kB SEAP reporter activity,RAW-Dual [3]; [5],1.78
same,NF-kB SEAP reporter activity,RAW-Dual [3]; [6],1.95
CCC1(O)CC2CN(CCc3c([nH]c4ccccc34)C(C(=O)OC)(c3cc4c(cc3OC)N(C)C3C(O)(C(=O)OC)C(OC(C)=O)C5(CC)C=CCN6CCC43C65)C2)C1.O=S(=O)(O)O (stereo not given) (library stock concentration (final ~1000-fold dilution): 10 mM),NF-kB SEAP reporter activity,RAW-Dual [3]; agonist: LPS (TLR4) 0.1 ug/mL,5.91
same,NF-kB SEAP reporter activity,RAW-Dual [3]; [4],2.96
same,NF-kB SEAP reporter activity,RAW-Dual [3]; [5],1.48
same,NF-kB SEAP reporter activity,RAW-Dual [3]; [6],1.94
CCC1(O)CC2CN(CCc3c([nH]c4ccccc34)C(C(=O)OC)(c3cc4c(cc3OC)N(C=O)C3C(O)(C(=O)OC)C(OC(C)=O)C5(CC)C=CCN6CCC43C65)C2)C1.O=S(=O)(O)O (stereo not given),NF-kB SEAP reporter activity,RAW-Dual [2]; [7],2.54
same,NF-kB SEAP reporter activity,RAW-Dual [2]; [8],2.37
CCC1(O)CC2CN(CCc3c([nH]c4ccccc34)C(C(=O)OC)(c3cc4c(cc3OC)N(C)C3C(O)(C(=O)OC)C(OC(C)=O)C5(CC)C=CCN6CCC43C65)C2)C1.O=S(=O)(O)O (stereo not given),NF-kB SEAP reporter activity,RAW-Dual [2]; [9],2.51
same,NF-kB SEAP reporter activity,RAW-Dual [2]; [10],2.53
CCC1=CC2CN(C1)Cc1c([nH]c3ccccc13)C(C(=O)OC)(c1cc3c(cc1OC)N(C)C1C(O)(C(=O)OC)C(OC(C)=O)C4(CC)C=CCN5CCC31C54)C2 (stereo not given),NF-kB SEAP reporter activity,RAW-Dual [2]; [9],2.47
same,NF-kB SEAP reporter activity,RAW-Dual [2]; [10],2.6

# — the supplement of paper PMC10037445
